The full data set covers some 7,900 targets. This sample favours those with a hit. About 0.6% of all pairs of compound and target were hits. Unmarked numbers belong to inactive results.
Assays:
Assay in all cases: log2 fold change, soluble protein after heating vs DMSO (PISA); higher = thermal stabilisation; K562 cells, 10 uM, 30 min; active = over 0.2 and 3.5 SD of the protein, either way, in both replicates (recomputed)
[1] = compound: CC[C@@H]1C(=O)N(C)c2cnc(Nc3ccc(C(=O)NC4CCN(C)CC4)cc3OC)nc2N1C1CCCC1
Summary of the method: (§1)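 K562 cells (2×10^6 cells/mL) were treated with 10 μM compound for 30 min, and aliquots were heated for 3 min over 48°C-58°C. Pooled aliquots were extracted in PBS with 0.5% NP-40 at 4°C, and the supernatant after 21,000xg for 90 min was measured by TMTpro 16plex LC-MS/MS with channel sums equalised. Reported thermal stability, relative to control samples and from duplicates, is a log2 fold change.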

volasertib = compound: CC[C@@H]1C(=O)N(C)c2cnc(Nc3ccc(C(=O)N[C@H]4CC[C@H](N5CCN(CC6CC6)CC5)CC4)cc3OC)nc2N1C(C)C [volasertib]
Summary of the method: as §1

[2] = compound: CC[C@H](C)N1C=C(C2=C(C=C(C=C21)C3=CN=C(C=C3)N4CCNCC4)C(=O)NCC5=C(C=C(NC5=O)C)C)C
Summary of the method: as §1

epoxomicin = compound: CC[C@H](C)[C@@H](C(=O)N[C@@H]([C@@H](C)O)C(=O)N[C@@H](CC(C)C)C(=O)[C@]1(CO1)C)NC(=O)[C@H]([C@@H](C)CC)N(C)C(=O)C [epoxomicin]
Summary of the method: as §1

[3] = compound: CCn1c(C(=O)N(C2CC2)C2CC2)cc2c3c(ncn3C)c(Nc3cc(C)n(C)n3)nc21
Summary of the method: as §1

[4] = compound: CCn1cc(-c2ccnc3[nH]c(-c4cccc(CN(C)C)c4)cc23)c(-c2ccc(NC(=O)N(C)C)cc2)n1
Summary of the method: as §1

[5] = compound: CN(C)CC(=O)Nc1ccc2[nH]c(=O)c3ccccc3c2c1
Summary of the method: as §1

rosiglitazone = compound: CN(CCOC1=CC=C(C=C1)C[C@H]2C(=O)NC(=O)S2)C3=CC=CC=N3 (racemic) [rosiglitazone]
Summary of the method: as §1

[6] = compound: CN1C2=C(C3=C1C(=O)N(N=C3)CC4=CC(=CC=C4)N)SC(=C2)S(=O)C
Summary of the method: as §1

[7] = compound: CN1CCC(CNc2ccc3ncc(-c4cccc(OC(F)(F)F)c4)n3n2)CC1
Summary of the method: as §1

saracatinib = compound: CN1CCN(CCOc2cc(OC3CCOCC3)c3c(Nc4c(Cl)ccc5c4OCO5)ncnc3c2)CC1 [saracatinib]
Summary of the method: as §1

sotrastaurin = compound: CN1CCN(c2nc(C3=C(c4c[nH]c5ccccc45)C(=O)NC3=O)c3ccccc3n2)CC1 [sotrastaurin]
Summary of the method: as §1

alvocidib = compound: CN1CC[C@H](c2c(O)cc(O)c3c(=O)cc(-c4ccccc4Cl)oc23)[C@H](O)C1 [alvocidib]
Summary of the method: as §1

Tubastatin A = compound: CN1CCc2c(c3ccccc3n2Cc2ccc(C(=O)NO)cc2)C1 [Tubastatin A]
Summary of the method: as §1

[8] = compound: CNC(=O)C1=CC=CC=C1NC2=NC(=NC=C2Cl)NC3=C(C=C(C=C3)N4CCOCC4)OC
Summary of the method: as §1

defactinib = compound: CNC(=O)c1ccc(Nc2ncc(C(F)(F)F)c(NCc3nccnc3N(C)S(C)(=O)=O)n2)cc1 [defactinib]
Summary of the method: as §1

rucaparib = compound: CNCc1ccc(-c2[nH]c3cc(F)cc4c3c2CCNC4=O)cc1 [rucaparib]
Summary of the method: as §1

[9] = compound: CNc1nc(-c2ccc3c(N)n[nH]c3c2)cc(N2C[C@@H](C(=O)NC3CCCCC3)CC[C@H]2C)n1
Summary of the method: as §1

encorafenib = compound: COC(=O)N[C@@H](C)CNc1nccc(-c2cn(C(C)C)nc2-c2cc(Cl)cc(NS(C)(=O)=O)c2F)n1 [encorafenib]
Summary of the method: as §1

[10] = compound: COC(=O)[C@H](CCSC)NC(=O)C1=C(C=C(C=C1)NC[C@H](CS)N)C2=CC=CC=C2
Summary of the method: as §1

Sequence of UniProt Q96QU8 (Q96QU8 whole entry, looked up): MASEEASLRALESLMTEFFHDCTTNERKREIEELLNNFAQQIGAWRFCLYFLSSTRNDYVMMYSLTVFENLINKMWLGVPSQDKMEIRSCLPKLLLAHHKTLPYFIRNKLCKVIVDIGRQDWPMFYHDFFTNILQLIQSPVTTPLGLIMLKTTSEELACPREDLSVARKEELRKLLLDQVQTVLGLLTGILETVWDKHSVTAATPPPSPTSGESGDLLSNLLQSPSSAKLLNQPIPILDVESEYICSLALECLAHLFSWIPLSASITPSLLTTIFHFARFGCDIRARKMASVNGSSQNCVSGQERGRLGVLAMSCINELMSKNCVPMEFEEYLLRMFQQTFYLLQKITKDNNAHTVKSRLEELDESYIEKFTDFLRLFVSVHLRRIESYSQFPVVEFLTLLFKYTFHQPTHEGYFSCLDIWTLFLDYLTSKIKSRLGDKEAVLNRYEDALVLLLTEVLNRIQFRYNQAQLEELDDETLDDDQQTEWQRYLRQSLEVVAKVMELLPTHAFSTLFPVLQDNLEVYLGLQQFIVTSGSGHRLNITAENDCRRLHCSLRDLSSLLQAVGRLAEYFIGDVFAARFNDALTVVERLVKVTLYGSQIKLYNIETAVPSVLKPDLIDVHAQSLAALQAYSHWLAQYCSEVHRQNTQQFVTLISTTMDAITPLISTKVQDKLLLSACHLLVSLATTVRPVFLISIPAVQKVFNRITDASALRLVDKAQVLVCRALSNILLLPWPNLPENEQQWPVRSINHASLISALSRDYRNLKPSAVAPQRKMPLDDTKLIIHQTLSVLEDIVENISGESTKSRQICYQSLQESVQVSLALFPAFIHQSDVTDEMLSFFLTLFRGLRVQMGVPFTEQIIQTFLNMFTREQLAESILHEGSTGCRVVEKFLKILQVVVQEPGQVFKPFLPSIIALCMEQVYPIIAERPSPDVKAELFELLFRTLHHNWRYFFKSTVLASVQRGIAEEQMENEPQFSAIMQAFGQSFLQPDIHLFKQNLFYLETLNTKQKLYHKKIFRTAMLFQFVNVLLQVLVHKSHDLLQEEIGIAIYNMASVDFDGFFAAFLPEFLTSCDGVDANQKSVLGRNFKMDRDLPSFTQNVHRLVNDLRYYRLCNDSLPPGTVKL
Sequence of UniProt Q9UHP3 (Q9UHP3 whole entry, looked up): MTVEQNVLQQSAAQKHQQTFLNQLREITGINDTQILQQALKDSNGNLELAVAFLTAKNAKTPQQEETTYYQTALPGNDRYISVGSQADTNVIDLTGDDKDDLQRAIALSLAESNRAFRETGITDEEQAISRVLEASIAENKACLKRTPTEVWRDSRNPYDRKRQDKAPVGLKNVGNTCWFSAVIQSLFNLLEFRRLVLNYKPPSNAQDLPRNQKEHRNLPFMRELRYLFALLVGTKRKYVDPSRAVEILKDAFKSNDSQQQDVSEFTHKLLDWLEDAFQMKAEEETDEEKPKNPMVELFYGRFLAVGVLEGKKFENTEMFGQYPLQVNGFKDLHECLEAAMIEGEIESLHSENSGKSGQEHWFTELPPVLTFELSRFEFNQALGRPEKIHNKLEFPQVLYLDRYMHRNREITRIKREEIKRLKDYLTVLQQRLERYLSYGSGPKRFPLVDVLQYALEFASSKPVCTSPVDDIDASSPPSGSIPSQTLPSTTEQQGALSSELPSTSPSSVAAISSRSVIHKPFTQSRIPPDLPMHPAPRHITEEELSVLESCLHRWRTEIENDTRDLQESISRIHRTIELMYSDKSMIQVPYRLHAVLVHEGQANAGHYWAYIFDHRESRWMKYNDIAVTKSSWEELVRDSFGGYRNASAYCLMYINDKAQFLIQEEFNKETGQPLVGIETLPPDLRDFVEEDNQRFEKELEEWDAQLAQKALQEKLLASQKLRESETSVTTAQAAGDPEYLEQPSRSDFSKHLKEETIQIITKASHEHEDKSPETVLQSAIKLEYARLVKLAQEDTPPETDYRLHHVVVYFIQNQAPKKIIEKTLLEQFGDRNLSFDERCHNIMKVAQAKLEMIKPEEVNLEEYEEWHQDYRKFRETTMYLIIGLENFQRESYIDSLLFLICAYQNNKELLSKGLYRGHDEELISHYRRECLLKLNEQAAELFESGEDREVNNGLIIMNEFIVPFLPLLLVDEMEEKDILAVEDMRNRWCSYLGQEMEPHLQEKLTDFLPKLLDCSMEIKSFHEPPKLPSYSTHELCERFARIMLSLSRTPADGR
Sequence of UniProt Q93008 (Q93008 whole entry, looked up): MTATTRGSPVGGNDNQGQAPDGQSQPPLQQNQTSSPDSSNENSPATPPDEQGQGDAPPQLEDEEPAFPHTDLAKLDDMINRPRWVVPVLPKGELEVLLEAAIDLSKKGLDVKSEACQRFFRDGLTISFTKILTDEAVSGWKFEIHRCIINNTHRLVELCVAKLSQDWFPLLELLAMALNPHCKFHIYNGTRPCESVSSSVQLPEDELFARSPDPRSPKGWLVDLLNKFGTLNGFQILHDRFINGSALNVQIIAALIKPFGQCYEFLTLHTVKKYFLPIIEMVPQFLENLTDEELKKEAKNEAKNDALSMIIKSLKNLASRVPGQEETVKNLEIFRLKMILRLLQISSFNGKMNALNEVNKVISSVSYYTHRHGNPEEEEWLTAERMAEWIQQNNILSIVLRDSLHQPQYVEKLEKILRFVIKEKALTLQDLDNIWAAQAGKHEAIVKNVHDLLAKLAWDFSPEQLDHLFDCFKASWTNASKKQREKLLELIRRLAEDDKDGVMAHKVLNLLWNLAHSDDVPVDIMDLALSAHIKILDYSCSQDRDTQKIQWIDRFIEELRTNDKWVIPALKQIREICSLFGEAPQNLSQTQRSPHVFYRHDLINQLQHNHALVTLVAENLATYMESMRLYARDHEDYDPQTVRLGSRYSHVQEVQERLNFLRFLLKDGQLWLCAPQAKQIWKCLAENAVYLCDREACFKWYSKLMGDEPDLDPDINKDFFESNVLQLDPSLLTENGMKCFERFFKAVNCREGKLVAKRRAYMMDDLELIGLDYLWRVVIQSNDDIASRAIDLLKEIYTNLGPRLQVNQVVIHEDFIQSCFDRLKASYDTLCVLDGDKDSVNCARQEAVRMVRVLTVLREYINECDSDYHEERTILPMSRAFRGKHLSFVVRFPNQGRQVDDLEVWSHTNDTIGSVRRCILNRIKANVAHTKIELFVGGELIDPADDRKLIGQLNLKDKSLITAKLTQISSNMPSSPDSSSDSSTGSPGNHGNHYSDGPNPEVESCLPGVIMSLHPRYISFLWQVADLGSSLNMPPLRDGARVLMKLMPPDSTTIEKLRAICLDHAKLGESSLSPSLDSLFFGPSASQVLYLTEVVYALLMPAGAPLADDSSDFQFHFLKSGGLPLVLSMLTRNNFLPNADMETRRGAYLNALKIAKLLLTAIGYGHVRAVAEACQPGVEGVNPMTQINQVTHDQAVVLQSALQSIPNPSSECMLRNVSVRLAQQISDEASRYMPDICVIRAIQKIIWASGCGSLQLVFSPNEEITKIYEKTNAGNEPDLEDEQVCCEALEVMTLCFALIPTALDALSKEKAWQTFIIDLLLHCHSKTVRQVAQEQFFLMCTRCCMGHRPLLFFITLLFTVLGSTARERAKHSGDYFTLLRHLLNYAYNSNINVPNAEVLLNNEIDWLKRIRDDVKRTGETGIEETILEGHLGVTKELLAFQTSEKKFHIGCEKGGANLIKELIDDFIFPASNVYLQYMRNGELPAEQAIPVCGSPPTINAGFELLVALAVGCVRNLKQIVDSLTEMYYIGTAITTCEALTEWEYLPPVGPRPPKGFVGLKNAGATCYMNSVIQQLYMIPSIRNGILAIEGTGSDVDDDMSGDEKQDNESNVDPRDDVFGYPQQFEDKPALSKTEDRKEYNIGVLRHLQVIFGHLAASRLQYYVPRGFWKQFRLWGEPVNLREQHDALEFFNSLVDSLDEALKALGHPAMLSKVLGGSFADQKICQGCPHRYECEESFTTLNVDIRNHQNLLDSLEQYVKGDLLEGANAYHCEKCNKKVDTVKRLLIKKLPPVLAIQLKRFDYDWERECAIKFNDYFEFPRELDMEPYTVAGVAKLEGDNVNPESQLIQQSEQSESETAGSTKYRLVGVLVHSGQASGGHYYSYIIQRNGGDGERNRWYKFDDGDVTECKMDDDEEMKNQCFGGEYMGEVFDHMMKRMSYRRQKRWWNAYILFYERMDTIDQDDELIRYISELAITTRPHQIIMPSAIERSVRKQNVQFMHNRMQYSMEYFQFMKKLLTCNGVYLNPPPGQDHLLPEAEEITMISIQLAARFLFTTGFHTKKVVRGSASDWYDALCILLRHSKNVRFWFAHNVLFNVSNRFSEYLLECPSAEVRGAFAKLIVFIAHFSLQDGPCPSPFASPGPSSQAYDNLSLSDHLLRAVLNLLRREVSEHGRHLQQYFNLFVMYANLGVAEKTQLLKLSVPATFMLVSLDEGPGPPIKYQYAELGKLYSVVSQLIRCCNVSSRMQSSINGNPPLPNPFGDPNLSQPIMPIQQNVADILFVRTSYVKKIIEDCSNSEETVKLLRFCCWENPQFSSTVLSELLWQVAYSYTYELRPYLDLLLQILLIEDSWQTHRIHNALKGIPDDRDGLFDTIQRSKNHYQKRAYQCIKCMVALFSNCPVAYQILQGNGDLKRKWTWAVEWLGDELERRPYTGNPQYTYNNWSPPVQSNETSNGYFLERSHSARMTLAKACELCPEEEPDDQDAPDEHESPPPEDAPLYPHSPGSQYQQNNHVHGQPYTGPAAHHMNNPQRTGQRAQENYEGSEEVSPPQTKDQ
Sequence of UniProt P07951 (P07951 whole entry, looked up): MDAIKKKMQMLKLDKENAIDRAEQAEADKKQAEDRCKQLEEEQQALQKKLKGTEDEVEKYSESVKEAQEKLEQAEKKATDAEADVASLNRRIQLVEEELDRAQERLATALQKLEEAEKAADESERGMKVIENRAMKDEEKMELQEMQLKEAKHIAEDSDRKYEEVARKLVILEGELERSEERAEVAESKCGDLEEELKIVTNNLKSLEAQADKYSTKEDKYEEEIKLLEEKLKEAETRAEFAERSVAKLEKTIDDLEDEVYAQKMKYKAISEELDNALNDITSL

| Target | log2 fold change [1] | log2 fold change (volasertib) | log2 fold change [2] | log2 fold change (epoxomicin) | log2 fold change [3] | log2 fold change [4] | log2 fold change [5] | log2 fold change (rosiglitazone) | log2 fold change [6] | log2 fold change [7] | log2 fold change (saracatinib) | log2 fold change (sotrastaurin) | log2 fold change (alvocidib) | log2 fold change (Tubastatin A) | log2 fold change [8] | log2 fold change (defactinib) | log2 fold change (rucaparib) | log2 fold change [9] | log2 fold change (encorafenib) | log2 fold change [10] |
| --- | --- | --- | --- | --- | --- | --- | --- | --- | --- | --- | --- | --- | --- | --- | --- | --- | --- | --- | --- | --- |
| USP9X (UniProt Q93008) | -0.108 | -0.382 (active) | 0.038 | 0.01 | -0.027 | -0.056 | 0.01 | 0.037 | -0.028 | -0.21 | -0.006 | -0.073 | -0.056 | -0.014 | -0.022 | -0.03 | 0.032 | -0.003 | 0.082 | -0.009 |
| UTP14A (UniProt Q9BVJ6) | 0.092 | 0.176 | 0.028 | -0.144 | 0.028 | 0.106 | -0.136 | -0.106 | 0.263 | 0.106 | -0.023 | -0.017 | 0.077 | 0.163 | 0.024 | 0.055 | 0.15 | 0.066 | 0.124 | 0.021 |
| USP25 isoform 3 (UniProt Q9UHP3) | -0.085 | -0.297 (active) | 0.046 | 0.008 | -0.016 | -0.004 | 0.041 | 0.022 | -0.03 | -0.006 | 0.045 | -0.003 | -0.031 | 0.061 | 0.044 | -0.045 | 0.019 | -0.028 | 0.01 | -0.033 |
| TPM2 (UniProt P07951) | -0.07 | 0.173 | 0.069 | 0.287 | 0.023 | -0.04 | -0.057 | -0.024 | -0.023 | 0.118 | 0.177 | -0.033 | -0.078 | -0.012 | 0.004 | 0.042 | -0.027 | -0.026 | -0.006 | 0.102 |
| WNK1 isoform 7 (UniProt Q9H4A3) | -0.021 | -0.01 | 0.04 | 0.013 | -0.012 | -0.005 | 0.005 | 0.015 | -0.001 | 0.019 | 0.022 | 0.003 | -0.007 | -0.005 | -0.047 | 0.003 | 0.013 | -0.035 | 0.012 | 0.006 |
| XRCC6 (UniProt P12956) | -0.205 | -0.515 (active) | 0.095 | 0.072 | -0.032 | 0.008 | 0.071 | 0.07 | -0.014 | -0.172 | -0.013 | -0.114 | -0.187 | 0.099 | -0.047 | -0.264 (active) | -0.007 | -0.015 | 0.048 | -0.041 |
| XPO6 (UniProt Q96QU8) | -0.054 | -0.536 (active) | -0.017 | -0.249 | -0.011 | 0.174 | 0.065 | 0 | 0.018 | -0.134 | -0.012 | -0.119 | -0.115 | -0.009 | 0.036 | -0.104 | 0.076 | 0.037 | 0.015 | -0.03 |
| TPP1 (UniProt O14773) | -0.647 (active) | -1.09 (active) | -0.002 | 0.019 | 0.033 | -0.117 | 0.007 | 0.007 | -0.001 | -0.569 (active) | -0.008 | -0.005 | -0.005 | 0.005 | 0.007 | 0.049 | -0.013 | -0.013 | 0.018 | 0.011 |
